According to PubChem BioAssay (EPA / NIEHS):
Calls of active or inactive are those of the source. The calls were made as follows: active = hit-call score of the fitted dose curve at least 0.9, where 1 is the maximum; inactive = score below 0.9.

Tests used:
Settings in all cases: mRNA level, 48 h; actives raise or lower the signal
[1] = read-out: Hypoxia-inducible factor 1-alpha (Homo sapiens) (UniProt Q16665); test: LTEA_HepaRG_HIF1A: Life Technologies and Expression Analysis (LTEA) Assay for Hypoxia-inducible factor 1 (HIF1A) Trancription factor using HepaRG (AID 2283503)
Outline: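 Differentiated HepaRG cells in serum-free induction medium exposed 48 h, in duplicate, to 8-point half-log series from 100 uM in 0.5% DMSO. HIF1A mRNA measured by TaqMan qRT-PCR, normalized to ACTB/GAPDH/POLR2A, fitted bidirectionally versus DMSO.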

[2] = read-out: 3-Hydroxy-3-Methylglutaryl-CoA Synthase 2 (HMGCS2), HMGCS2 (gene 3158); test: LTEA_HepaRG_HMGCS2: Life Technologies and Expression Analysis (LTEA) Assay for 3-Hydroxy-3-Methylglutaryl-CoA Synthase 2 (HMGCS2) using HepaRG (AID 2283504)
Outline: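 This steatosis marker was read as HMGCS2 mRNA change in HepaRG cells treated 48 h with up to 100 uM chemical. Normalisation used housekeeping genes; activity in either direction was fitted relative to 0.5% DMSO vehicle.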

HGF (gene 3082) = test: LTEA_HepaRG_HGF: Life Technologies and Expression Analysis (LTEA) Assay for Hepatocyte Growth Facto (HGF) using HepaRG (AID 2283505)
Outline: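 Using HepaRG monolayers kept in 0.5% DMSO, chemicals were tested in duplicate over eight half-log concentrations from 100 uM for 48 h. Endpoint: HGF mRNA change relative to DMSO, normalized to ACTB/GAPDH/POLR2A.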

[3] = read-out: Insulin Like Growth Factor 1 (IGF1), IGF1 (gene 3479); test: LTEA_HepaRG_IGF1: Life Technologies and Expression Analysis (LTEA) Assay for Insulin Like Growth Factor 1 (IGF1) using HepaRG (AID 2283506)
Outline: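 HepaRG, plated 48 h, then switched to serum-free induction media; test chemical 8-pt half-log from 100 uM (0.5% DMSO), duplicate, 48 h. Lysis in RLT, TaqMan qRT-PCR, norm. ACTB/GAPDH/POLR2A. Bidirectional fit vs DMSO.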

[4] = read-out: Intercellular Adhesion Molecule 1 (ICAM1), ICAM1 (gene 3383); test: LTEA_HepaRG_ICAM1: Life Technologies and Expression Analysis (LTEA) Assay for Intercellular Adhesion Molecule 1 (ICAM1) using HepaRG (AID 2283507)
Outline: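 Using the human liver line HepaRG, compounds are tested in duplicate over 48 h at concentrations up to 100 uM. Expression is determined by TaqMan qRT-PCR, normalized to endogenous controls, and analysed relative to 0.5% DMSO vehicle.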

[5] = read-out: Interleukin 6 (IL6), IL6 (gene 3569); test: LTEA_HepaRG_IL6: Life Technologies and Expression Analysis (LTEA) Assay for Interleukin 6 (IL6) using HepaRG (AID 2283509)
Outline: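 HepaRG, ~100,000 cells/well, 48 h pre-culture; serum-free induction medium; cmpd 8-pt half-log from 100 uM, 0.5% DMSO, duplicate, 48 h. Lysis in RLT, TaqMan qRT-PCR; gain or loss vs DMSO.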

[6] = read-out: Potassium channel subfamily K member 1 (KCNK1), KCNK1 (gene 3775); test: LTEA_HepaRG_KCNK1: Life Technologies and Expression Analysis (LTEA) Assay for Potassium channel subfamily K member 1 (KCNK1) using HepaRG (AID 2283511)
Outline: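 Gain or loss of KCNK1 mRNA is the read-out, quantified by qRT-PCR against three housekeeping genes after 48 h chemical treatment of human HepaRG liver cells. Concentrations ran from 100 uM downward in half-log steps, vehicle 0.5% DMSO.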

[7] = read-out: Keratin 19 (KRT19), KRT19 (gene 3880); test: LTEA_HepaRG_KRT19: Life Technologies and Expression Analysis (LTEA) Assay for Keratin 19 (KRT19) using HepaRG (AID 2283512)
Outline: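 Readout is qRT-PCR of KRT19 mRNA, normalized to ACTB, GAPDH and POLR2A, from HepaRG cells treated 48 h with eight-point half-log dilutions topping at 100 uM. Activity in either direction is scored relative to 0.5% DMSO vehicle.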

[8] = read-out: JUN Transcription Factor, JUN (gene 3725); test: LTEA_HepaRG_JUN: Life Technologies and Expression Analysis (LTEA) Assay for JUN Transcription Factor using HepaRG (AID 2283513)
Outline: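 Cells plated 48 h, medium switched to serum-free induction medium, then dosed 48 h (100 uM top, half-log dilutions, 0.5% DMSO). RNA isolated; JUN measured by qRT-PCR against three housekeeping genes; gain or loss fitted relative to DMSO.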

[9] = read-out: Lipase C (LIPC), LIPC (gene 3990); test: LTEA_HepaRG_LIPC: Life Technologies and Expression Analysis (LTEA) Assay for Lipase C (LIPC) using HepaRG (AID 2283514)
Outline: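 Read-out is LIPC transcript level by TaqMan qRT-PCR, normalized to three housekeeping genes, after 48 h chemical treatment of human HepaRG liver cells. Curves span eight concentrations topping at 100 uM; activity in either direction scored relative to 0.5% DMSO.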

[10] = read-out: MicroRNA 122 (MIR122), gene 406906; test: LTEA_HepaRG_MIR122: Life Technologies and Expression Analysis (LTEA) Assay for MicroRNA 122 (MIR122) using HepaRG (AID 2283516); also: the transcript read is the microRNA miR-122
Outline: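 HepaRG plated 48 h, switched to serum-free induction medium, then treated in duplicate for 48 h (100 uM top, half-log steps, 0.5% DMSO vehicle). RNA isolated, qRT-PCR performed, concentration-response fitted both directions relative to DMSO.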

[11] = read-out: matrix metalloproteinase-10 (MMP10), MMP10 (gene 4319); test: LTEA_HepaRG_MMP10: Life Technologies and Expression Analysis (LTEA) Assay for matrix metalloproteinase-10 (MMP10) using HepaRG (AID 2283517)
Outline: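 Gain or loss of MMP10 mRNA is fitted relative to the 0.5% DMSO vehicle. The human hepatic line HepaRG receives a 48-hour serum-free exposure, in duplicate, with a maximum concentration of 100 uM.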

MYC, MYC (gene 4609) = test: LTEA_HepaRG_MYC: Life Technologies and Expression Analysis (LTEA) Assay for MYC using HepaRG (AID 2283518)
Outline: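 Expression changes were scored by TaqMan qRT-PCR with ACTB, GAPDH and POLR2A normalization. Cultures in serum-free induction medium received duplicate 8-point concentration series, highest 100 uM, for 48 h; DMSO (0.5%) served as baseline.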

[12] = read-out: matrix metalloproteinase-3 (MMP3), MMP3 (gene 4314); test: LTEA_HepaRG_MMP3: Life Technologies and Expression Analysis (LTEA) Assay for matrix metalloproteinase-3 (MMP3) using HepaRG (AID 2283519)
Outline: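 HepaRG, human; 48 h dosing, 8 conc. (max 100 uM, half-log), duplicate, 0.5% DMSO. Readout: MMP3 transcript by Fluidigm TaqMan qRT-PCR, ACTB/GAPDH/POLR2A-normalised. Gain or loss fitted vs DMSO.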

[13] = read-out: Paternally Expressed 10 (PEG10), PEG10 (gene 23089); test: LTEA_HepaRG_PEG10: Life Technologies and Expression Analysis (LTEA) Assay for Paternally Expressed 10 (PEG10) using HepaRG (AID 2283520)
Outline: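 HepaRG, 48 h post-plating → serum-free induction medium → 48 h chemical exposure (duplicate, 8-pt, max 100 uM, half-log, 0.5% DMSO) → lysis in RLT → TaqMan qRT-PCR for PEG10, ACTB/GAPDH/POLR2A normalisation.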

[14] = read-out: Protein phosphatase 2A (PPP2R4), PTPA (gene 5524); test: LTEA_HepaRG_PPP2R4: Life Technologies and Expression Analysis (LTEA) Assay for Protein phosphatase 2A (PPP2R4) using HepaRG (AID 2283522)
Outline: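 Readout is PPP2R4 transcript level by microfluidic qRT-PCR after 48 h chemical treatment of human HepaRG liver cells. Concentrations spanned 100 uM downward in half-log steps; gain or loss of signal was fitted relative to DMSO.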

[15] = read-out: Insulin-like growth factor-binding protein 1 (IGFBP1), IGFBP1 (gene 3484); test: LTEA_HepaRG_IGFBP1: Life Technologies and Expression Analysis (LTEA) Assay for Insulin-like growth factor-binding protein 1 (IGFBP1) using HepaRG (AID 2283508)
Outline: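 HepaRG, 48 h, 8 conc. (max 100 uM, half-log), duplicates, 0.5% DMSO. Readout: TaqMan qRT-PCR, ACTB/GAPDH/POLR2A normalisation. Fit: bidirectional vs DMSO.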

[16] = read-out: Lipoprotein lipase (LPL), LPL (gene 4023); test: LTEA_HepaRG_LPL: Life Technologies and Expression Analysis (LTEA) Assay for Lipoprotein lipase (LPL) using HepaRG (AID 2283515)
Outline: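 Read-out is LPL transcript level by qRT-PCR, normalized to three housekeeping genes and fitted bidirectionally against the DMSO control. Human HepaRG cells received chemicals for 48 h at up to 100 uM.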

[17] = read-out: Nuclear factor NF-kappa-B p105 subunit (Homo sapiens) (UniProt P19838); test: LTEA_HepaRG_NFKB1: Life Technologies and Expression Analysis (LTEA) Assay for Nuclear Factor Kappa B Subunit 1 (NFKB1) using HepaRG (AID 2283521);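 also: differentiated human HepaRG liver cells in serum-free induction medium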
Outline: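 NFKB1 transcript was measured by TaqMan qRT-PCR on Fluidigm arrays, normalised to three housekeeping genes and fitted in both directions against 0.5% DMSO. HepaRG cells were dosed in duplicate for 48 h in serum-free induction medium, eight half-log steps from 100 uM.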

[18] = read-out: Interleukin 6 Receptor (IL6R), IL6R (gene 3570); test: LTEA_HepaRG_IL6R: Life Technologies and Expression Analysis (LTEA) Assay for Interleukin 6 Receptor (IL6R) using HepaRG (AID 2283510)
Outline: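 Readout is IL6R transcript level by TaqMan qRT-PCR, normalized to three housekeeping genes and fitted bidirectionally against 0.5% DMSO controls. Human HepaRG cells received chemicals for 48 h in serum-free induction medium, highest concentration 100 uM.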

Measured: AC50

Nuclear factor NF-kappa-B p105 subunit (Homo sapiens), sequence (P19838 whole entry, looked up): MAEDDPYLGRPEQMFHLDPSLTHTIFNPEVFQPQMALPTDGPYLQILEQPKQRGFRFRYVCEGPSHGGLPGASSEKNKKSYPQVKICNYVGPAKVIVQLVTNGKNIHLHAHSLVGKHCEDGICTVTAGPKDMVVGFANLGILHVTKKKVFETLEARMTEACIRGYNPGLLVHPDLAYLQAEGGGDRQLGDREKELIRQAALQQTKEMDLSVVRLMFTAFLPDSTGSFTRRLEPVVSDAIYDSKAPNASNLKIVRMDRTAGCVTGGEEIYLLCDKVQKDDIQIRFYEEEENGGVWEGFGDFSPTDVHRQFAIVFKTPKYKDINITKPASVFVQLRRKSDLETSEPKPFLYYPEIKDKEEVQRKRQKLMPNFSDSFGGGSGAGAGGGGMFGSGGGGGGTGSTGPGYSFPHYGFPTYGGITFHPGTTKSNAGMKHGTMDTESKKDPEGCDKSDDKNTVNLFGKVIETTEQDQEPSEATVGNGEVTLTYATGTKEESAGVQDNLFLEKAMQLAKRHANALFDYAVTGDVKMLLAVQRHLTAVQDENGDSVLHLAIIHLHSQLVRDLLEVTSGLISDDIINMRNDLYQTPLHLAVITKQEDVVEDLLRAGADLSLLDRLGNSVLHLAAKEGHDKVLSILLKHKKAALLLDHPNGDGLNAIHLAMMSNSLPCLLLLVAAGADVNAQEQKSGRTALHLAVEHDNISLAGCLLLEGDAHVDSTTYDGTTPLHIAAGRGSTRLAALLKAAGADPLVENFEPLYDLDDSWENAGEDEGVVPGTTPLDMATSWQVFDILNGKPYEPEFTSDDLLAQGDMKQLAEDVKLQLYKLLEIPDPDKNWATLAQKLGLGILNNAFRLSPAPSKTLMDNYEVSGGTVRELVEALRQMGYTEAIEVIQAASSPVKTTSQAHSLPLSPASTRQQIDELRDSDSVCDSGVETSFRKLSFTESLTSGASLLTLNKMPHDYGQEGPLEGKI
Hypoxia-inducible factor 1-alpha (Homo sapiens), sequence (Q16665 whole entry, looked up): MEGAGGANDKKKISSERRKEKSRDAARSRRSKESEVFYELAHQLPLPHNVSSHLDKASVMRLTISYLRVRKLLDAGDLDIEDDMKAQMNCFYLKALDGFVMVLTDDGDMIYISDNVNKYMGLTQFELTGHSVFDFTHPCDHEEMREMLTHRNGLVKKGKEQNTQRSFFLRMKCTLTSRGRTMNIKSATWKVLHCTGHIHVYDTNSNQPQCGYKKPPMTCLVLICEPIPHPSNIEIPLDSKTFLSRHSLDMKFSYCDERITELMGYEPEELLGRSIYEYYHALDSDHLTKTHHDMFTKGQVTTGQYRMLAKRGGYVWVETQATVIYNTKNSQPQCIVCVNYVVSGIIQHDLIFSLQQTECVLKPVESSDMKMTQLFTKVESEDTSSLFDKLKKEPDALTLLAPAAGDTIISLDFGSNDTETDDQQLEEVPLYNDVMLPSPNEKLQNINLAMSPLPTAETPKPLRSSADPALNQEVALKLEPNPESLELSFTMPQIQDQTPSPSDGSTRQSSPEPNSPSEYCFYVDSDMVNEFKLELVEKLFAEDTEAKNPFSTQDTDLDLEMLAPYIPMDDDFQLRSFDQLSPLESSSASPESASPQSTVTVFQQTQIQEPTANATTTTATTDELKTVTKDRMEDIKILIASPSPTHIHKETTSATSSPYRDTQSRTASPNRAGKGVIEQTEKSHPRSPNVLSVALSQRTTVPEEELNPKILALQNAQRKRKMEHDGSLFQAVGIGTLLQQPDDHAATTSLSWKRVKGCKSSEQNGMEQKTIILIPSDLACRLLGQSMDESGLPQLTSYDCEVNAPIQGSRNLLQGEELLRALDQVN

O=C(O)COc1ccc(Cl)cc1Cl
inactive: [1] | [2] | HGF (gene 3082) | [3] | [4] | [5] | [6] | [7] | [8] | [9] | [10] | [11] | MYC, MYC (gene 4609) | [12] | [14]
active: [13] 10.1 µM

OCCOc1ccccc1
inactive: [1] | [2] | HGF (gene 3082) | [3] | [4] | [15] | [5] | [6] | [7] | [8] | [9] | [16] | [10] | [11] | MYC, MYC (gene 4609) | [12] | [13] | [14]

CC(C)(C)C(O)/C(=C\c1ccc(Cl)cc1Cl)n1cncn1 (configuration not stated)
inactive: HGF (gene 3082) | [7] | [10] | [11] | MYC, MYC (gene 4609) | [12]
active: [1] 82.3 µM | [2] 30.7 µM | [3] 91.2 µM | [4] 50 µM | [15] 56.9 µM | [5] 94.6 µM | [6] 71.6 µM | [8] 72.7 µM | [9] 21.5 µM | [16] 12.4 µM | [13] 62.5 µM | [14] 85.9 µM

N#CN
inactive: [1] | [2] | HGF (gene 3082) | [3] | [4] | [15] | [5] | [6] | [7] | [8] | [9] | [16] | [10] | [11] | MYC, MYC (gene 4609) | [12] | [13] | [17] | [14]

CNC(=O)Oc1ccccc1OC(C)C
inactive: [1] | [2] | HGF (gene 3082) | [3] | [4] | [15] | [5] | [6] | [7] | [8] | [9] | [16] | [10] | [11] | MYC, MYC (gene 4609) | [12] | [13] | [17] | [14]

CCC(C)Nc1c([N+](=O)[O-])cc(C(C)(C)C)cc1[N+](=O)[O-] (configuration not stated)
inactive: [1] | HGF (gene 3082) | [4] | [15] | [5] | [6] | [7] | [8] | [9] | [16] | [10] | [11] | MYC, MYC (gene 4609) | [12] | [14]
active: [2] 50 µM | [3] 48 µM | [13] 29.9 µM

O=C(Nc1ccccc1)Nc1cnns1
inactive: [1] | HGF (gene 3082) | [4] | [18] | [6] | [8] | [11] | [17] | [14]
active: [2] 73.7 µM | [3] 50 µM | [15] 83.5 µM | [7] 50 µM | [9] 76.9 µM | [16] 81.5 µM | [10] 69.2 µM | MYC, MYC (gene 4609) 87.7 µM | [12] 91.2 µM | [13] 61.5 µM
